The target in test [1] is Lysosomal acid glucosylceramidase (Homo sapiens) (UniProt P04062). Put plainly: Glucocerebrosidase-p2 (AID 348; in the data active = potency below about 10 µM; note: potency is the fitted concentration of half-maximal effect). Conditions: purified GBA, blue fluorogenic substrate, 40 min. In a few lines: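 Normal human glucocerebrosidase (0.2 nM) with blue fluorogenic substrate (80 uM final) in citrate/phosphate pH 5.9 with 10mM sodium taurocholate, 0.01% tween-20; 40 min RT, NaOH/glycine stop; fluorescence Ex 365/Em 440; AC50 from a titration from 0.6 nM upwards.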

The nature of test [2]: AP1 Signaling Pathway (AID 357).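 Note: ME-180 reporter cells stimulated with EGF at its EC50 level; % is set by controls: 0 for no effect and ±100 for the full control effect.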 As to conditions: ME-180 AP-1-bla reporter, EGF-induced, beta-lactamase ratio, 5 h; at 7.69 µM (top of the series) unless noted. In a few lines:
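First, ME-180 AP-1-bla cells were cultured overnight at 37 °C in low-serum Opti-MEM. Next, titrated compounds with EC50 EGF were incubated 5 hours. Finally, CCF4 was added for 2.5 hours and the 460/530 nm ratio recorded.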

Test [3] addresses Cytochrome P450 1A2 (Homo sapiens) (UniProt P05177). The test can be described thus: p450-cyp1a2 (AID 410; calls by dose curve; note: potency is the fitted concentration of half-maximal effect). As to conditions: recombinant CYP1A2, luciferin-ME demethylation, luminescence; series mostly up to 11.4 µM. The procedure, abridged:
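O-Demethylation of luciferin 6' methyl ether by human CYP1A2 is monitored as luciferase luminescence. Substrate sits at Km (100uM); enzyme is 20nM. Values are scaled to 57 uM furafylline as maximal inhibition.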

Test [4] in a line: NFAT Signaling Pathway (AID 444).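 Note: carbachol stimulus at about its EC50 of 1 µM final; % is set by controls: 0 for no effect and ±100 for the full control effect.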 As to conditions: Jurkat NFAT-bla M1, carbachol, beta-lactamase ratio, 5 h; at 7.69 µM (top of the series) unless noted. In a few lines: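 Jurkat cells carrying an NFAT-driven β-lactamase reporter and co-transfected muscarinic M1 receptor were treated with compound plus carbachol (1 uM final, an EC50 level) for 5 h at 37 °C. CCF4 loading followed for 1 h at RT; 460/530 nm ratio gave %activity.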

The nature of test [5]: Stat Signaling Pathway (AID 446).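 Note: ME-180 cervical cancer cells given 40 pM IL-6 alongside compound; SIE-controlled beta-lactamase reporter measured as 460/530 nm FRET emission ratio; % is set by controls: 0 for no effect and ±100 for the full control effect.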 As to conditions: ME-180 SIE beta-lactamase reporter, IL-6 stimulated, 5 h; at 7.69 µM (top of the series) unless noted. In a few lines:
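Normalization used AC90 stimulation (300 pM IL-6) and AC90 inhibition (125 nM pan-JAK inhibitor at 40 pM IL-6). The underlying signal is SIE-driven beta-lactamase in ME-180 cells after 5 h IL-6 exposure with compound.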

Test [6] has as its target Glucocorticoid receptor (Homo sapiens) (UniProt P04150). Put plainly: GR-EFC Redistribution (AID 451; calls by dose curve; note: potency is the fitted concentration of half-maximal effect). As to conditions: CHO-K1 GR-EFC translocation, beta-gal luminescence, 2 h. In a few lines: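 CHO-K1 cells stably expressing nuclear-localized β-gal enzyme acceptor and GR fused C-terminally to the enzyme donor fragment; ligand-driven nuclear translocation restores β-gal by complementation. Compounds titrated up to 46 uM final, 2 h at 37 °C; luminescence read.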

Test [7] concerns the target Mitogen-activated protein kinase 10 (Mus musculus) (UniProt Q61831). The test can be described thus: JNK3 AlphaScreen Assay (AID 530).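 Note: kinase came from lysate of stimulated human HepG2 cells; signal reports phosphorylation of biotinylated GST-cJun 1-79 at Ser73 with 10 µM ATP; % is set by controls: 0 for no effect and ±100 for the full control effect.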 As to conditions: JNK3 lysate, c-Jun phosphorylation; series mostly up to 11.4 µM. The procedure, abridged:
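Phosphorylation of biotinylated GST-cJun(1-79) at Ser73 is measured by AlphaScreen proximity luminescence. Enzyme is JNK3 in HepG2 lysates activated with interleukin-1beta and tumor necrosis factor alpha; ATP is 10 uM final.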

In test [8] the target is 3',5'-cyclic-AMP phosphodiesterase 4B (Homo sapiens) (UniProt Q07343). Put plainly: qHTS Assay for Inhibitors of PDE-IV (AID 607; active = well fitted activation curve with a large enough effect in the main read-out, with a control signal flat, not every such curve was filed as active; note: % of control where 0% means no effect). As to conditions: HEK293 ACTOne CNG channel cells, membrane potential fluorescence; series mostly up to 22.9 µM. In a few lines: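 HEK293 ACTOne cells with CNG channel (1000/well), endogenous PDE4; membrane potential dye, compounds up to 22.9 uM final. Fluorescence Ex 535/Em 590; RO 20-1724 (100 uM final) as reference.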

The target of test [9] is Glucocorticoid receptor (Homo sapiens) (UniProt P04150). The test can be described thus: GR-GFP Redistribution (AID 450;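 active = compounds whose dose series gives a full or clear partial fitted curve of increased nuclear translocation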; note: potency is the fitted concentration of half-maximal effect). As to conditions: U2OS GR-GFP nuclear translocation, laser cytometry, 2 h.
Test [10] can be described thus: qHTS Assay for Identification of Small Molecule Agonists for Hypoxia Response Element Signaling Pathway (AID 914; active = well fitted activation curve with a large enough effect in the signal ratio, with a control signal flat, not every such curve was filed as active; the % refers to the signal ratio; note: % of control where 0% means no effect). As to conditions: ME-180 (cervical carcinoma) HRE-bla reporter, beta-lactamase ratio, CoCl2, 17 h; activation: hits give high values. In a few lines:
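In Opti-MEM containing 0.5% dialyzed FBS and 10 mM HEPES, ME-180 HRE-bla cells received a compound titration and EC50 CoCl2. They were incubated 17 hours, then CCF4-loaded 2.5 hours at room temperature before ratio reading.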

The target in test [11] is Cytochrome P450 3A4 (Homo sapiens) (UniProt P08684). Put plainly: qHTS Assay for Inhibitors and Substrates of Cytochrome P450 3A4 (AID 884; active = well fitted curve in the direction sought with a large enough effect; an effect the other way counts as inactive or inconclusive; note: % is set by controls: 0 for no effect and ±100 for the full control effect; nearly all actives have a fitted effect of over 50% in size). As to conditions: recombinant CYP3A4, Luciferin-PPXE luminescence; series mostly up to 57.1 µM. The procedure, abridged:
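Luminescent readout of luciferin produced by CYP3A4 (20 nM) dealkylation of Luciferin-PPXE, 25 uM (its KM). NADPH-driven reaction ran 60 min at RT after 10 min compound preincubation; data scaled to 57 uM ketoconazole as 100% inhibition.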

The target of test [12] is ATP-dependent 6-phosphofructokinase (Trypanosoma brucei brucei) (UniProt O15648). Put plainly: qHTS Assay to Find Inhibitors of T. brucei phosphofructokinase: hit validation (AID 492961; active = well fitted curve in the direction sought with a large enough effect; an effect the other way counts as inactive or inconclusive). Conditions: T. brucei PFK, ADP-Glo luminescence; series mostly up to 51.4 µM. The procedure, abridged: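 Reaction: 0.1 M triethanolamine pH 8.0, 5 mM MgCl2, F6P 0.5 mM, ATP 0.1 mM, PFK 1.25 nM, 45 min RT. Read-out: ADP-Glo luminescence. Analysis: concentration-response fits, classed by r2 and efficacy.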

Test [13] can be described thus: qHTS profiling for inhibitors of Plasmodium falciparum proliferation (AID 504749; active = well fitted curve in the direction sought with a large enough effect; an effect the other way counts as inactive or inconclusive;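 note: 0% = DMSO vehicle and full inhibition = artemisinin control; nearly all actives have a fitted effect of over 60% in size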). Conditions: P. falciparum in erythrocytes, SYBR Green DNA, 72 h, at 28.7 µM (top of the series). In a few lines: (§1)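 Quantitative HTS: compounds pinned into medium, infected erythrocytes added (0.3% parasitemia, 2.5% hematocrit), 72 h culture at 37 C under 5% CO2. Saponin/Triton lysis with SYBR Green I, overnight RT, then fluorescence read.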

Another test relates to CP192. The test is described as above. As to conditions: P. falciparum in erythrocytes, SYBR Green DNA, 72 h; series mostly up to 28.7 µM. In a few lines:
as §1

Another test concerns CP203. The test is described as above. As to conditions: P. falciparum in erythrocytes, SYBR Green DNA, 72 h; series mostly up to 28.7 µM. In a few lines:
as §1

A further test deals with W2. The test is described as above. Conditions: P. falciparum in erythrocytes, SYBR Green DNA, 72 h; series mostly up to 28.7 µM. The procedure, abridged:
as §1

Test [14] addresses Cytochrome P450 2C9 (Homo sapiens) (UniProt P11712). The test can be described thus: qHTS Assay for Inhibitors and Substrates of Cytochrome P450 2C9 (AID 883; active = well fitted curve in the direction sought with a large enough effect; an effect the other way counts as inactive or inconclusive; note: % is set by controls: 0 for no effect and ±100 for the full control effect; nearly all actives have a fitted effect of over 60% in size). As to conditions: recombinant CYP2C9, luciferin-H luminescence, 60 min; series mostly up to 11.4 µM. The procedure, abridged: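 CYP2C9 deoxyluciferin hydroxylation, 37C, 60 min with NADPH regeneration; 10nM enzyme, 100uM Luciferin-H (KM). Glo detection reagent stopped reaction; luminescence normalized to sulphaphenazole (57uM) full inhibition.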

Test [15] has as its target Cytochrome P450 2C19 (Homo sapiens) (UniProt P33261). The test can be described thus: qHTS Assay for Inhibitors and Substrates of Cytochrome P450 2C19 (AID 899; active = well fitted curve in the direction sought with a large enough effect; an effect the other way counts as inactive or inconclusive; note: potency is the fitted concentration of half-maximal effect; nearly all actives have a fitted effect of over 60% in size). Conditions: recombinant CYP2C19, luciferin-H EGE luminescence; series mostly up to 11.4 µM. In a few lines:
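In 50mM KPO4, the reaction held 5nM enzyme and KM-level (10uM) Luciferin-H EGE; it ran 60 min at 37C after NADPH regeneration and a 10 min compound preincubation. Luminescence values were scaled to 57uM ketoconazole as complete inhibition.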

We go through eight compounds from PubChem BioAssay (NCATS).

A number with no mark means an inactive call. Records with an inconclusive call do not appear. Calls of active or inactive are those of the source. Unless noted, calls come from the whole dose curve; as a rule, active = well fitted curve in either direction with a large enough effect (not every such curve was filed as active); inconclusive = small, poorly fitted or top-dose-only effect, or another doubt; inactive = flat fitted curve, though single readings scatter.

Cytochrome P450 1A2 (Homo sapiens), sequence (P05177 whole entry, looked up): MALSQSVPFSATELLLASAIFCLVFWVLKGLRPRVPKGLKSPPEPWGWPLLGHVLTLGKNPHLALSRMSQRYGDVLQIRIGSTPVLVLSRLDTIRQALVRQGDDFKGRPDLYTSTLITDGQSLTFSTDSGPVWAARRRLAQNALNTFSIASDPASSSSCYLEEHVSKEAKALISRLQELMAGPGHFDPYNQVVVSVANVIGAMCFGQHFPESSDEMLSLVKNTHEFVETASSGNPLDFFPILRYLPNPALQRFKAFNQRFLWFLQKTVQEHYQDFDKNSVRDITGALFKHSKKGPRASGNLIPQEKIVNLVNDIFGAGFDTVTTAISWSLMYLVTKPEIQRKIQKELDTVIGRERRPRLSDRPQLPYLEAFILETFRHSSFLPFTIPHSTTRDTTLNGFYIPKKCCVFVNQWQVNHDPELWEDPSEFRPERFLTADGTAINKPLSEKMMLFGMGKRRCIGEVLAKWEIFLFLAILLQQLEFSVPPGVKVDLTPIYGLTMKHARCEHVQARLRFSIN
3',5'-cyclic-AMP phosphodiesterase 4B (Homo sapiens), sequence (Q07343 whole entry, looked up): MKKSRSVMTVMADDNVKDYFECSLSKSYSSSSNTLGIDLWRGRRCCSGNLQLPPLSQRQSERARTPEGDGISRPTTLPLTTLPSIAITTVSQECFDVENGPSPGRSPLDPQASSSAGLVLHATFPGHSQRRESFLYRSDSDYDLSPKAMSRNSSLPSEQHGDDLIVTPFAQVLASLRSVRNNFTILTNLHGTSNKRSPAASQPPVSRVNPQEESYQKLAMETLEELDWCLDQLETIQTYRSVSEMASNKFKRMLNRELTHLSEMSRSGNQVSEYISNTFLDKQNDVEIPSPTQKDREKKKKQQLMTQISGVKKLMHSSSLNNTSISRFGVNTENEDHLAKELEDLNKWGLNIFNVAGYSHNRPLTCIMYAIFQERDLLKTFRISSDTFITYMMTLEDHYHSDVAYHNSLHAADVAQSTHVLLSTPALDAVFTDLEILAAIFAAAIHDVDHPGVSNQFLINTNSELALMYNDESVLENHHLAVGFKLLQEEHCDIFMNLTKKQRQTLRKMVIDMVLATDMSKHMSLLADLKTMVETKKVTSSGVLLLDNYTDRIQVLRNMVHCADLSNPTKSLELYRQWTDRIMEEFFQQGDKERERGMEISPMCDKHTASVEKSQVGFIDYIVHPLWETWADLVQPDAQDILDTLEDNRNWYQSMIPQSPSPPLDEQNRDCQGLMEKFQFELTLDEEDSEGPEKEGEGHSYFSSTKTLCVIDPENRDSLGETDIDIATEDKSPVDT
Glucocorticoid receptor (Homo sapiens), sequence (P04150 whole entry, looked up, the tested form may be a part): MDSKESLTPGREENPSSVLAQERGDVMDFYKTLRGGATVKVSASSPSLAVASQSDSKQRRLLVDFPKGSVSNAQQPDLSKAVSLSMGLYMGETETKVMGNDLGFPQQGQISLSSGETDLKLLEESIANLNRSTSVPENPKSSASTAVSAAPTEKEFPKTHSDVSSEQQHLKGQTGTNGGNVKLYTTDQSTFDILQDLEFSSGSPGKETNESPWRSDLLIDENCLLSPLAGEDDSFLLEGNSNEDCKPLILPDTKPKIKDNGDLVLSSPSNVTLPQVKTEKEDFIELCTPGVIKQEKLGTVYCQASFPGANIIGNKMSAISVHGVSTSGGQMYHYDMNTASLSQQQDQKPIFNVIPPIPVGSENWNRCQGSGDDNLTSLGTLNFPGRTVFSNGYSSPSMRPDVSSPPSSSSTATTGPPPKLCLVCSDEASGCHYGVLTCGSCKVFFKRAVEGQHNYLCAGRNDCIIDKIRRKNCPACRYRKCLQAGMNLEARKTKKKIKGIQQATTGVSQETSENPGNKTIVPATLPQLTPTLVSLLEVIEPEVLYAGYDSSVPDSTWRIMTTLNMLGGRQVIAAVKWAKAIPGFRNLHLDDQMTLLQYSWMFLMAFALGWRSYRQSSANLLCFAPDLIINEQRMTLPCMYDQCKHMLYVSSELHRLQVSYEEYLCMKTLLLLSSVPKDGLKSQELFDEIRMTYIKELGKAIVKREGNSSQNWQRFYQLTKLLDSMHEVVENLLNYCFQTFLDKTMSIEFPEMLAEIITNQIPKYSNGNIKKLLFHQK
Lysosomal acid glucosylceramidase (Homo sapiens), sequence (P04062 whole entry, looked up): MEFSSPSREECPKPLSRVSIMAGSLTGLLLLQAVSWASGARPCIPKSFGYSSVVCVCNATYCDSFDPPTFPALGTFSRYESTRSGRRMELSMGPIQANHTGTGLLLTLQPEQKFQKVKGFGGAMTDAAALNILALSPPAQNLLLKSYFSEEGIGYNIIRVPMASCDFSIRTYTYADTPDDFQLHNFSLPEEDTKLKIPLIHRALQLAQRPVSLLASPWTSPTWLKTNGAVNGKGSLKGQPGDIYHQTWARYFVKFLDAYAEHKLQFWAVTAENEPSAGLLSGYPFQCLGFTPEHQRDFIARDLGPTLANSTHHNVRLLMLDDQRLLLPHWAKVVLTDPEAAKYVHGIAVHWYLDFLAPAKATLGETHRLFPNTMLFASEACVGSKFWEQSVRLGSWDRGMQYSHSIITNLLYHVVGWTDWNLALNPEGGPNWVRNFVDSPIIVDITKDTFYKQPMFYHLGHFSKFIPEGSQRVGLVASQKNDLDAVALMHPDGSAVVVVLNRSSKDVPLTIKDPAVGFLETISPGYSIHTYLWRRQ
Cytochrome P450 3A4 (Homo sapiens), sequence (P08684 whole entry, looked up): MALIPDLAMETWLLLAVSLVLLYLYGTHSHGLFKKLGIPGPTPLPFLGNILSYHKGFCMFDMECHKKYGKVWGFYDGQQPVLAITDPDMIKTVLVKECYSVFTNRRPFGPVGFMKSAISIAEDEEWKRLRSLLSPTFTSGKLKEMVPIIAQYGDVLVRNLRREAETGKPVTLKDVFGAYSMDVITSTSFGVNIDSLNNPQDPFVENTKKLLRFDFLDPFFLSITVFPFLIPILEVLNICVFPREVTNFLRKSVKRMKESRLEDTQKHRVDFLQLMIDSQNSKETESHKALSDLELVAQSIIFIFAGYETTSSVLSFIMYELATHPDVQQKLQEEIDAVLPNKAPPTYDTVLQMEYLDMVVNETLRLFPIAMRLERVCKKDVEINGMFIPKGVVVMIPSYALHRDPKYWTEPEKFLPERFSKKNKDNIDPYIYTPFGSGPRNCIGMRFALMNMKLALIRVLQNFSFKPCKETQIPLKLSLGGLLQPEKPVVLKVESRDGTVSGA
ATP-dependent 6-phosphofructokinase (Trypanosoma brucei brucei), sequence (O15648 whole entry, looked up): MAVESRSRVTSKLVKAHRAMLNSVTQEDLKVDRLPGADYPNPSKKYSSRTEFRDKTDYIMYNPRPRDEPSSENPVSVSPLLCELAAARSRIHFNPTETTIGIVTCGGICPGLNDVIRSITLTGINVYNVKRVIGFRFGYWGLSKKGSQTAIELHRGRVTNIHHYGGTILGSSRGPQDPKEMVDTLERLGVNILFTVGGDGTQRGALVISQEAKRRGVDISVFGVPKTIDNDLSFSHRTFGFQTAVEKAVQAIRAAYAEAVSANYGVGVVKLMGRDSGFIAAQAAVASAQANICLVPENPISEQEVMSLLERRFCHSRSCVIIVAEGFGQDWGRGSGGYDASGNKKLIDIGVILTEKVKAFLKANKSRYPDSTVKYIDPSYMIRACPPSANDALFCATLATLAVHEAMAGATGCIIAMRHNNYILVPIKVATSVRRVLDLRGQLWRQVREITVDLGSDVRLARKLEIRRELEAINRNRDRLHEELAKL
Cytochrome P450 2C9 (Homo sapiens), sequence (P11712 whole entry, looked up): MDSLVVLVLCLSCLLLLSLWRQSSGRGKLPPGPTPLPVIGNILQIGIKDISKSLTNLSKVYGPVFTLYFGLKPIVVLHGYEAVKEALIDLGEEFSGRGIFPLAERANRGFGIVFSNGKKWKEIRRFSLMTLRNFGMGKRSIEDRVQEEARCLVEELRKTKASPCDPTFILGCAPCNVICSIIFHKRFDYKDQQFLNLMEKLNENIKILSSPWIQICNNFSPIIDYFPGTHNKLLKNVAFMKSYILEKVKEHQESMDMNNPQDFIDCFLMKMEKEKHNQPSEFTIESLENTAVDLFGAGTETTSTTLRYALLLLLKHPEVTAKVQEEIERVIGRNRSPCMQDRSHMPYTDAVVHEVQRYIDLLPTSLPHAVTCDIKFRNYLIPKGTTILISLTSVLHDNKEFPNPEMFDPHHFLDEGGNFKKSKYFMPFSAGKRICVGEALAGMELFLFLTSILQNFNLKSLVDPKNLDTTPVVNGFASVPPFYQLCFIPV
Cytochrome P450 2C19 (Homo sapiens), sequence (P33261 whole entry, looked up): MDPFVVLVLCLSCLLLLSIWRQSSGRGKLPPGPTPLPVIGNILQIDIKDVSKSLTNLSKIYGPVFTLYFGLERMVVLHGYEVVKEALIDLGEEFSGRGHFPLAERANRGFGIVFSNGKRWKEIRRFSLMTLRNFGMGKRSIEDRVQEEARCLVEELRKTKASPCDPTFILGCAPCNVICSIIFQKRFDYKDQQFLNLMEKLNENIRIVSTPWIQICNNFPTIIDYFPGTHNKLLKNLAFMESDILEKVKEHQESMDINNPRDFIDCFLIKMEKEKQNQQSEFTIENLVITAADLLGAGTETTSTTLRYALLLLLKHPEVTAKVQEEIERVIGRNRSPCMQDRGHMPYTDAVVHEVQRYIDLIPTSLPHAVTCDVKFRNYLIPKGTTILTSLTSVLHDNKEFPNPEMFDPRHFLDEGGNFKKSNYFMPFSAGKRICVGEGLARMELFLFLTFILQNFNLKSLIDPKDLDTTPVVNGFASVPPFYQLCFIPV

For `O=C(O)[C@@H]1CCN(Cc2oc(CO)cc(=O)c2O)C1`, the Potency in test [1] was greater than 11.4 µM; in test [3] it was 10 µM (active); in test [6] it was greater than 9.22 µM. In addition, the activity change, negative = inhibition in test [2] was 6.76%; in test [4], -8.96%. In addition, in test [5], the activity, negative = inhibition is 16.1%. The Potency result in test [7] and in test [8] was “inactive” throughout.
Turning to `C[Si](C)(c1ccc(C(=O)O)cc1)c1ccc(C(=O)O)cc1`, the Potency in [1] is greater than 11.4 µM; in [9], greater than 46 µM. For the same compound, the activity change, negative = inhibition in test [2] is -1.98%; in test [4] it was -2.05%. Moreover, the Potency entry in test [3], in [7] and in [8] was “inactive” throughout. Also, in test [5], the activity, negative = inhibition is 14.2%.
For the compound `O=C(O)[C@@H](O)Cc1ccccn1`, the Potency in [1] is greater than 11.4 µM; in [9] it was greater than 46 µM. For the same compound, the activity change, negative = inhibition was 4.97% in [2] and 2.96% in [4]. Besides, the Potency result in test [3], in [7] and in test [8] was “inactive” throughout. Moreover, the activity, negative = inhibition in test [5] was 4.36%. In addition, the activation in test [10] was 0.65%.
Consider `N[C@@H](Cc1ccccc1)C(=O)O`, for which the Potency in test [1] is greater than 11.4 µM. In addition, the values for the activity change, negative = inhibition in test [2] and in test [4] were 3.61% and 14.5%, respectively. For the same compound, the Potency entry (in test [3]; in test [7]; in test [8]; in test [11]; in the test on CP192; in the test with CP203) was “inactive” in each case. Moreover, the Potency result with W2 was “inactive”. Also, the activity, negative = inhibition in test [5] is 12.6%; in test [13] (parasite line A), 4.49%; in [13] (parasite line B), -0.635%. Moreover, the compound was called inactive in [12].
For the compound `O=C(O)CCc1c2ccc(=O)c(O)c-2oc2c(O)c(O)ccc12`, the Potency in test [1] is greater than 11.4 µM; in [9] it was greater than 46 µM; in test [6] it was greater than 9.22 µM. The activity change, negative = inhibition in [2] is 3.21%; in [3] it was -4% [at 2.29 µM]; in test [4] it was 17.3%. For the same compound, the Potency result in test [7] and in test [8] was “inactive” throughout.
`C[C@H]1C[C@H]2[C@H]3CCC4=CC(=O)C=C[C@@]4(C)[C@]3(F)[C@H](O)C[C@]2(C)[C@@]1(O)C(=O)COP(=O)(O)O`: the Potency in test [1] is greater than 11.4 µM. Further, the activity change, negative = inhibition in test [2] is -4.3%; in test [4], 15.9%. The Potency result in test [3], in test [7] and in test [8] was “inactive” throughout. In addition, the activity, negative = inhibition in [5] was -7.89%.
For the compound `C/C(C[n+]1ccccc1)=N\N=C(N)N`, the Potency in test [1] is greater than 11.4 µM; in test [9] it was greater than 46 µM; in test [6], greater than 9.22 µM. Further, the results for the activity change, negative = inhibition in test [2] and in [4] were 1.19% and -14.3%, respectively. Further, the Potency result in [3], in [7], in [8] and in [14] was “inactive” throughout. The activation in test [10] is 3.43%.
In the case of `CC(=O)OC(C)(C)N=Nc1ccc(Br)cc1`, the Potency in test [1] was greater than 11.4 µM; in test [3], 3.16 µM (active); in test [6] it was greater than 9.22 µM; in [15] it was 1.26 µM (active). Moreover, the activity change, negative = inhibition in test [2] was -5.95%; in test [4] it was 14.8%. Moreover, in [5], the activity, negative = inhibition was 2.84%. Further, the Potency entry in test [7] and in [8] was “inactive” each time.
